Data taken from the supplement of paper PMC3334620.
Over roughly 33,000 sequences, “E-score (-0.5 to 0.5)” has its median near -0.054; the highest 2% begin near 0.35. The list comes from a sample in which the highest values are over-represented; it also holds similar and randomly drawn sequences.

These sequences were tested against T1, Stb5 (UniProt P38699) (assay: PBM E-score (8-mer binding enrichment) (E-score (-0.5 to 0.5)); higher = stronger / more preferred TF binding). Details: protein concentration: 200 nM; construct: GST-full length.
T1 sequence: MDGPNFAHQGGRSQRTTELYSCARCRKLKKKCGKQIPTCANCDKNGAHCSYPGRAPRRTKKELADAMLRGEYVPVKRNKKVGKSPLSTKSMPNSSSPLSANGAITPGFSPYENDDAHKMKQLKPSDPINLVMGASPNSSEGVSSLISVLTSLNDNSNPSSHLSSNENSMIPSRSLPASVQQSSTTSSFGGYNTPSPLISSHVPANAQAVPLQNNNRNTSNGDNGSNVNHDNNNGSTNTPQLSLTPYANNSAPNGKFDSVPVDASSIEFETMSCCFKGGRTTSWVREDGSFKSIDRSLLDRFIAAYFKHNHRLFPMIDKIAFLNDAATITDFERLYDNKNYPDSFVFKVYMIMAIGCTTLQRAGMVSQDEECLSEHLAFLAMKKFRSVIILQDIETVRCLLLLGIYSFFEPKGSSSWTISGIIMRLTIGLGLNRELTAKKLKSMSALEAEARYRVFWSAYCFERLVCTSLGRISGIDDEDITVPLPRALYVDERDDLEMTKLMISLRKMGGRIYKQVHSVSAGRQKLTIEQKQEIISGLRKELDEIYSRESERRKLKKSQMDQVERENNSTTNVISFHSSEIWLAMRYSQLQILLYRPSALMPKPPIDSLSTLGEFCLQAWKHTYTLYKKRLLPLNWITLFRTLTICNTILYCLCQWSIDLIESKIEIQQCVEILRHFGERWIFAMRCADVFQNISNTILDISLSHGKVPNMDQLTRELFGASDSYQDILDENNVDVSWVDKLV
Experimental: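 Universal 'all 10-mer' protein binding microarrays (Agilent AMADID 015681) probed with GST-tagged S. cerevisiae TFs (full-length or DBD) made by in vitro transcription/translation (PURExpress), about 100-200 nM. Bound TF was detected with fluorescent anti-GST. Each ungapped 8-mer (which stands for itself and its reverse complement) is scored by the PBM enrichment score (E-score), a modified Wilcoxon-Mann-Whitney statistic from -0.5 to +0.5, computed with the Universal PBM Analysis Suite. Scale: above 0.35 generally sequence-specific binding.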

Sequence	PBM E-score
TACTAGCA	-0.277
CTGGCCAC	-0.199
TTCACAAA	-0.00748
ATAACGCG	0.0524
ACAGCGTA	-0.0758
ACGGAGAT	0.403
AGTCCGAG	0.237
CGGACCTA	0.466
ATAAGGGG	-0.0458
AGGGGGGA	-0.38
CTTTAAGA	0.0831
GCTTTAAC	-0.0801
CAGCGGGC	0.224
AACGAACC	-0.116
CCTCCAAC	-0.199
AATTCCCG	0.363
GGACCTAA	0.365
AGGCGGCA	0.238
AGCTAGGG	-0.0617
CGCCGCCA	0.348
CAGCGGAC	0.332
AACGGGTA	0.102
GGACGGAA	0.133
CGGGAGTA	0.417
ACCTGGAG	-0.133

Sequence	PBM E-score
CGGCCTCA	0.363
ACCCCGGT	0.356
CATCATAG	-0.0501
CACCGATA	0.351
ACCCATCG	0.1
CGCCACAC	0.0326
AGGACCTA	0.141
ATAGAAGA	-0.05
CTGGTGTC	-0.178
CAGTCTAA	0.00323
ATGTGGGC	0.089
CCCCCAAG	-0.233
GTCGGCAC	0.374
AGCCCGAG	0.05
AGAGTCCT	-0.216
AGGCGATA	-0.0449
CTAAACCC	0.233
GGCTATTA	-0.0171
CACGCCGG	0.268
AGATGCGA	0.0797
AGCACCGA	0.476
ACGGTGCA	0.127
CGCTCCGA	0.231
AAGGCCCA	-0.17
CAAACACG	-0.114

Sequence	PBM E-score
AATGCCGG	0.401
AGCACTTA	-0.0929
AATCGGGC	0.209
GAGTGGGC	0.0251
AACGACGT	-0.0504
GGGTCGTA	0.00669
AACGGAGA	0.247
ACACCGAC	0.466
AGTGCCAC	-0.251
GGCACTGA	0.00323
ATAATACA	0.0704
GGTACTTA	0.233
AGTCCGAC	0.436
AGAACCAC	0.0238
GGCGGTGA	0.376
AAGACCTC	-0.0749
AGAAACCA	-0.212
AATACCAT	-0.0252
ACACCGAT	0.447
AGCACCGG	0.421
AAAGGTTG	-0.192
GGCGAGTA	-0.101
CACGCCGA	0.133
ATCGGTGA	0.366
ATGCCGGA	0.373

Sequence	PBM E-score
TACGCAGA	-0.163
AGGCTCTC	-0.369
AGTCGTAG	-0.232
ACCGACGT	0.355
CCCCCGTC	0.233
CAAACACA	-0.126
ACCACCTA	-0.134
CATGAACA	-0.0519
ACCTTAAT	0.0412
GGGATGTA	-0.0169
GAGGCCGC	0.322
ACGGTTCG	0.0226
AGCACCCG	0.153
CGTTCCGC	0.226
ACTGCTTG	-0.185
CAGGTTAA	-0.0457
ATAAGACG	-0.111
TACACCAA	-0.128
AACGCCGT	0.437
CGGGATTC	0.219
ATGGTCTA	-0.23
AGGTTATA	-0.0254
AACCGGGC	0.239
TCGTGGAA	0.00034
AAACGAAC	-0.193

Sequence	PBM E-score
ACCACAGA	-0.0655
TAGGACAA	-0.287
AGTACCAG	-0.0537
ATCGGGGA	0.307
CCGACGAC	0.312
CTTGTGGC	-0.163
AGACACCC	-0.231
AATGTGCC	0.145
AGCTTTAG	-0.226
ACCGACCG	0.346
ATCGGCAC	0.339
AGTCCCGC	0.358
AGGGAGTA	-0.109
CGGTGAAG	0.12
GGGCGCCC	0.147
CTATCCGA	0.0404
GGAGTTAA	0.398
ACCGACGG	0.42
CCGACCGA	0.314
AAAGTCTC	-0.145
CATACCGG	0.193
CAGAATCC	-0.0711
ATATATCC	0.398
CCCGGACA	0.315
AGACCGGC	0.313

Sequence	PBM E-score
CTGACTTC	0.00183
CGGGGGAA	0.257
GGACAAAC	0.0886
AGGCGGAG	0.356
CTCTATGA	-0.245
AACGGACT	0.38
CCCCCGCA	0.154
AAACTGAT	-0.104
AGAGGCGG	0.253
GGGGGATA	0.13
TCCGCCGA	0.346
GACACCAA	-0.124
TACGCCGA	0.299
ACCGACCC	0.361
CGCGGGGC	0.321
AGTCCGGC	0.38
CCCGACGC	0.388
GAAACCCC	0.353
AGCCCCGA	0.397
AGCACGAC	-0.2
GGGCGGAC	0.408
TCTTTACA	-0.117
ACCGCGGA	0.358
CCGCCCGG	0.344
GTATCGGA	0.263

Sequence	PBM E-score
CTGTTCGC	-0.0755
CCGCGCCG	0.288
CCCGGCTA	0.337
ATTGCCGG	0.408
GGCACCCA	-0.036
TCTGAGCA	-0.254
CTCAAATC	-0.136
CTGTGCGA	-0.121
CTCTTGAC	-0.182
AATCTTGG	-0.0505
AATCCCGT	0.419
GGAACTAA	0.373
AATATGCT	0.00961
CGTCGGGA	0.337
AATGACCA	-0.133
CGTGAGGC	-0.133
CGCGGTTC	0.205
ATCGCCAG	-0.0866
TCTTTCAA	-0.0737
CGGGTCTC	0.151
AGGGGGAC	-0.248
GGAAAGCA	0.024
AAACCCGG	0.395
CGGGTGTA	0.37
ACCGCCAA	0.276

Sequence	PBM E-score
CATTACCG	0.205
CACCGACG	0.453
ACGGCCGT	0.226
CGTGTCCC	-0.0774
GGCGGAGA	0.388
AACTCCGG	0.436
CTCCGCCA	0.293
GCGGCACA	0.173
ACGGCACT	0.427
CGTTTGGC	0.0428
AGCTCCCG	-0.0713
ACTGTATG	-0.0542
CCTGCTAG	-0.0487
AACCGGAC	0.28
TTGGACAA	-0.195
ACACCGCA	0.44
AACTCCGA	0.463
GCGGCTAC	0.192
AACCGCCA	0.167
ATCCGCCA	0.18
CGAAGGAA	-0.188
ACGGCGTC	0.392
GACCGACC	0.308
CACCCCGG	0.277
GGACCGAC	0.318

Sequence	PBM E-score
CGTGCAAA	-0.0367
ACCCGCTC	0.246
GACCCCCA	-0.201
AATGACCT	-0.0215
ACTGAAGG	-0.139
TGCGGACA	0.286
GTTATCTA	-0.00767
AGATAGAC	-0.0476
ATGTCGGA	0.303
CTTCCCTA	-0.161
CAGTCCGA	0.273
AGGCCGCC	0.324
CAAGGCTG	-0.26
ATATATCA	0.0402
ATCCTATA	-0.0861
AGTCTCCG	0.264
GCTCTTTA	0.0664
ACGGTGCT	0.409
GGGGGACA	-0.187
CCAATCTA	-0.0421
GGGGACTA	-0.0234
AGCACCAC	-0.0526
CTGCATCA	-0.327
CATACCGA	0.279
GGCGGACC	0.412

Sequence	PBM E-score
GGGGAATA	0.174
GCAGTTCA	-0.151
ACCGTCGG	0.392
CGGACCAG	0.0937
CGTCCGGA	0.153
AACGCCGG	0.44
TCGACCCA	-0.256
CCCCGACG	0.449
ACCTCCGG	0.372
AGTGTTAC	-0.0686
ACGGGCAT	0.363
GAAACGTA	-0.0447
GGGCTATA	0.0715
AGCGGACT	0.39
CTGGCCTC	-0.252
ATTGCCGC	0.351
CGGAGACG	0.166
CCATACCG	0.202
ATGCCGTC	0.352
CTAATCAC	0.189
CACCACAA	-0.0283
CGAACCCG	0.103
TCGCCTCA	-0.162
AAAGCCGC	0.365
CACGGACA	0.211

Sequence	PBM E-score
AAGTACCG	0.441
CCCTGTAA	-0.0001
ATATTCCG	0.171
CGGGGTCA	0.441
AAGACCTT	-0.073
CAGCTGAG	-0.231
AAGCCCAT	-0.0309
AGCGGACG	0.284
GTTTCTTA	0.00445
GCCCTTAA	0.191
CCCCCGGG	0.237
GAAGTTCC	0.0956
AATCCGAC	0.257
AAGCCCCG	0.431
GCCGTTCC	0.202
CGGCTTTC	0.061
AATCGGTA	0.262
GTGGTCAA	-0.291
ACACCGGC	0.4
CCCAGTAA	-0.198
GCGGTGTA	0.421
GGGCCGAA	0.175
GTGCGGTA	0.367
AAACTCCT	0.0448
CGGTAATA	0.457

Sequence	PBM E-score
TACCGGCA	0.31
ACGGGGTG	0.286
GAGAAAGC	0.0247
AACTCCCT	-0.0261
ACCACCAT	-0.138
AGGAAGTA	0.0105
CGCAATAC	-0.0062
CGGTGTTC	0.399
CGCCGTTC	0.306
GTTAGAAC	0.0768
ACCGGGGG	0.286
TGTCTTAA	0.00631
CCCGCACG	0.325
AGTGGCAA	-0.04
AATCGCCC	-0.00317
TCCGCGGA	0.144
AAACCCCT	0.153
AGGGGCGA	-0.0945
AATCGGGG	0.372
CGGTCATC	0.135
ATCTTTGA	-0.157
CCGACGGC	0.372
ACGGATAT	0.367
CAGTCGGA	0.292
TCGGAAGA	0.142

Sequence	PBM E-score
AAGTGCCA	-0.182
CCAAGGTA	-0.11
CTCTCCGA	0.00777
ACCGCGGC	0.412
AGCGGCCG	0.252
CTTACCGC	0.193
AGAGTTAC	-0.241
AGCGCAGA	-0.0263
CCGGTGAC	0.292
CACCGACA	0.44
GCGCTAGA	0.112
AGCCCCGC	0.421
ATGTGGTA	-0.222
ACCGACAA	0.369
CTGCCGTC	0.121
CTAACTCC	0.288
GTGGCACA	-0.325
GAGTCGGA	0.307
GGTCGGAC	0.369
CACCGCCA	0.408
CCGCCGAG	0.28
GCCGATCC	0.207
ACCGAACG	0.308
ATGAACCA	-0.252
CGGGTTAA	0.221

Sequence	PBM E-score
ACCTCCAG	-0.188
AGGGATTA	0.0519
ACCTCCGA	0.364
ATTTCACA	-0.157
AGGGTGTC	-0.106
GGGTGTTA	0.25
CATGCCGG	0.344
ATAAACCA	-0.078
CCAGAACG	-0.0165
ACACAGAG	-0.0564
ATCCCCCC	-0.0842
AATGTGCA	-0.241
CGGATCTC	0.103
ACGGACAT	0.41
CGGCGGAC	0.377
CCACTACG	-0.0468
ACGGCGAT	0.362
ACCAGCCC	0.211
ATCGCCGC	0.385
CCCGACGA	0.31
CCGCTACA	0.262
